# The list is not random: actives were taken first. Their share in the collection is about 19%.
# DT40 TDP1 no CPT: qHTS for Inhibitors of human tyrosyl-DNA phosphodiesterase 1 (TDP1): qHTS in cells in absence of CPT; hit rate 15% among 420,000; Potency, µM (highest dose often 46.2 µM), without a hit: at the highest dose activity change, negative = growth inhibition, usual class: inhibitors; DT40 Tdp1-/- hTDP1 cells, no CPT, ATP luminescence, 48 h; AID 686978, 2013; also: potency is read from the fitted curve at half-maximal effect; nearly all actives have a fitted effect of over 55% in size
#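 DT40 Tdp1-/-;hTDP1 cells, no CPT (DMSO vehicle only), 400 cells/well; compounds pin-transferred; ≥48 hr, 37 °C; CellTiter-Glo 30 min RT dark, luminescence read.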
# ELG1 repair inh: ELG1-dependent DNA repair inhibition | hit rate 2.3% among 330,000 | Potency, µM (highest dose often 46.1 µM), for inactives: at the top dose activity change, negative = inhibition, hits mostly inhibitors | HEK293T ELG1-luciferase reporter, luminescence, 16 h; DNA damage induced by 5-fluorouridine; also: potency is read from the fitted curve at half-maximal effect; nearly all actives have a fitted effect of over 55% in size
#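 DMSO vehicle served as the neutral condition. Each well held 2,000 cells given 5-fluorouridine plus compound; after 16 hr at 37 °C/5% CO2, ONE-Glo was added and luciferase measured 30 min later.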
# TDP1 cell CPT: DT40-hTDP1 cell growth loss with CPT; chicken DT40 Tdp1-/-;hTDP1 cells + 20 nM CPT, ATP luminescence, 48 h; Potency, µM (series often up to 46.2 µM), without a hit: at the top dose activity change, negative = growth inhibition, most hits filed as inhibitors; hit rate 12% among 420,000; also: potency is read from the fitted curve at half-maximal effect; nearly all actives have a fitted effect of over 55% in size
#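 Cell growth measured by CellTiter-Glo luminescence after a minimum 48 h, 37 C compound exposure with 20 nM CPT in Tdp1-knockout DT40 cells stably expressing hTDP1, seeded 400/well; qHTS titration format.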
# HT1080NT lethal: kills 2HG-producing HT-1080-NT fibrosarcoma cells; HT-1080-NT fibrosarcoma viability, CellTiter-Glo ATP luminescence, 48 h; Potency, µM (titrated, usually from 46.1 µM), for the others: at the top dose activity, negative = less viability, hits mostly cytotoxic; hit rate 1.6% among 360,000; AID 686970;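 also: NT is the 2HG producing partner of a matched IDH1 knockdown line; potency is read from the fitted curve at half-maximal effect; 0% = DMSO-treated cells and -100% = media-only wells without cells; nearly all actives have a fitted effect of over 55% in size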
#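 Luminescent CellTiter-Glo readout after 48 hours of compound exposure at 37 degrees C defined viability of HT-1080-NT cells. Activity was normalized to DMSO wells and cell-free media wells; concentration-response curves were fitted and assigned curve classes.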
# HT1080 IDH1KD tx: toxicity to HT-1080 IDH1 knockdown cells (counter line). HT-1080 IDH1 knockdown viability, ATP luminescence, 48 h. Potency, µM (highest dose often 46.1 µM), inactives show top-dose activity, negative = toxicity, most hits filed as cytotoxic. hit rate 2% among 360,000;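 also: potency is read from the fitted curve at half-maximal effect; 0% = DMSO wells and -100% = cell-free medium wells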
#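 Assay cells: HT-1080 with IDH1 knockdown, 750 per well, RPMI/5% FBS. Exposure: 48 h at 37 °C following 2 h pre-incubation. Read: CellTiter-Glo luminescence; fitted concentration-response, curve class assigned.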
# IL1B secr inh: blocks inflammasome-driven IL-1 beta release. THP-1 LPS/ATP IL-1B secretion, AlphaLISA, 16 h; hits give low values. activity change, % at 57.5 µM. hit rate 4.7% among 360,000. AID 743279; in the data active = activity change below about -50%; inconclusive = mostly about -30% to -49%
#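 THP-1 cells pretreated 1 hr with compounds (up to 57.5 uM final), then stimulated with LPS (250 ng/mL final) plus ATP (1.25 mM final); secreted IL-1B measured by AlphaLISA after 16 hr, decreased signal indicating inhibition.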
# An asterisk follows results filed as active; ? = inconclusive; · = no result shown; [ ] = another dose, or the depositor's remark. Unless noted, calls follow the shape of the dose curve; as a rule, active = well fitted curve in the direction sought with a large enough effect; inconclusive = small, poorly fitted or top-dose-only effect, or another doubt; inactive = no such curve, though single readings can be large; an effect the other way counts as inactive or inconclusive. Unless noted, % is scaled to controls: 0 for no effect and ±100 for the full control effect.
SMILES,DT40 TDP1 no CPT,ELG1 repair inh,TDP1 cell CPT,HT1080NT lethal,HT1080 IDH1KD tx,IL1B secr inh
CCC(Sc1nc2nccnc2c(=O)n1Cc1ccc(OC)cc1)C(=O)NC1CCCCC1 (centres undefined),-18.4%,·,-28.9%,·,·,·
CCN(C(=O)COC(=O)/C=C/c1ccc(OC(F)F)c(OC)c1)C1CCS(=O)(=O)C1 (centres undefined),-8.1%,?,0.1%,0.2%,9.7%,-0.9
N#C/C(=C\c1ccc(-c2ccc([N+](=O)[O-])cc2Br)o1)C(=O)N1CCN(c2ccccc2)CC1,8.6%,-1.1%,5.2%,4.7%,4.7%,-0.5
O=C(N/N=C/c1ccc(-c2ccccc2Cl)o1)c1ccccc1,18.4µM*,-15.3%,14.6µM*,-20.3%,?,-19.3
CC1CCCC(C)N1C(=O)COC(=O)CCC(=O)c1ccc(F)cc1 (centres undefined),?,?,-29.2%,4.4%,3.5%,-0.3
COc1cc(OC)c(NC(=O)Nc2cccc(OCc3cc(=O)n4ccccc4n3)c2)cc1Cl,13µM*,·,18.4µM*,·,·,·
N#Cc1ccccc1S(=O)(=O)N1CCN(C(=O)CCNS(=O)(=O)c2ccc(Cl)cc2)CC1,-23.5%,·,-22.9%,-8.8%,-4.7%,-22.5
N/C(=N\OC(=O)c1cc(Cl)ccc1Cl)c1ccccn1,-6.1%,?,-29.4%,-1.2%,-0.1%,0.0
COc1ccc(-c2ccc3c(c2)S(=O)(=O)c2cccc(C(=O)NC[C@@H]4CCCO4)c2C3=O)cc1OC,?,?,?,2.4%,-15.3%,4.3
COC(=O)[C@@]12C[C@@H](CC(=O)N3CCN(C(=O)c4ccco4)CC3)C(=O)N(CCc3ccc(OC)c(OC)c3)C1=CCC(C)(C)C2,?,·,?,18.1%,7.5%,-51.2*
COc1ccc(-c2nc(SCCOc3ccccc3Cl)n3[nH]c(=O)cc3n2)cc1,?,·,20.6µM*,·,·,·
CC1(C(=O)NCc2cccs2)Cc2c(-c3ccccc3)ccnc2O1 (centres undefined),6.51µM*,·,5.8µM*,?,?,35.1
O=C(C[C@@H]1C/C=C\C[C@@H](Cc2ccc(F)cc2)C(=O)OCCNC1=O)N[C@H](CO)Cc1ccccc1,18.4µM*,?,20.6µM*,-8.4%,-3.5%,-18.5
COc1ccc(N(C)S(=O)(=O)c2cccc(C(=O)Nc3nc(C)c(C(C)=O)s3)c2)cc1,?,10.3µM*,?,-0.6%[9.24 µM],-9.9%,-9.2
COc1ccc(-c2nc(CNS(=O)(=O)c3cc(OC)ccc3OC)cs2)cc1,-26.6%,16.4µM*,?,-15.4%,-8.7%,-12.6
CCN(Cc1nc2ccccc2c(=O)[nH]1)C(=O)c1cccc(NC(=O)c2cccs2)c1,?,?,11.6µM*,-1.6%,-15.0%,6.4
CC1CN(C(=O)CCc2ccccc2)C(C)CN1C(=O)CCc1ccccc1 (centres undefined),23.1µM*,8.9%,?,2.8%,-4.8%,-2.6
CN(C)c1ccc(C(=O)Nc2ccc(S(=O)(=O)NC3=NCCCCC3)cc2)cc1,-4.5%,-1.4%,-21.1%,0.2%,2.9%,46.0
COc1ccc(OC)c(NC(=O)c2nc(S(=O)(=O)Cc3ccccc3F)ncc2Cl)c1,0.631µM*,·,1µM*,·,·,·
Cc1cnc(NC(=O)Cc2c[nH]c3ccccc23)s1,-12.4%,?,-8.6%,-12.8%,?,-1.8
COc1ccc(/C=C/C(=O)NCCCN2CCCCCC2)cc1,22.2%,-10.8%,1.2%,17.3%,29.5%,-26.6
NNc1nc2c(Cl)c(Cl)ccc2s1,?,?,?,-13.8%,-25.6%,-59.7*
O=C(c1ccc(N2CCN(S(=O)(=O)c3ccccc3)CC2)c([N+](=O)[O-])c1)N1CCOCC1,20.6µM*,?,?,0.2%,-3.7%,4.2
Cc1ccc(Cl)cc1NC(=O)C(=O)NCC(c1cccnc1)N1CCc2ccccc21 (centres undefined),13µM*,·,13µM*,·,·,·
CCc1ccc(NC(=O)[C@H](Cc2c[nH]c3ccccc23)NC(=O)[C@@H]2Cc3ccccc3CN2)cc1,?,7.5%,18.4µM*,?,?,-3.0
SMILES,DT40 TDP1 no CPT,ELG1 repair inh,TDP1 cell CPT,HT1080NT lethal,HT1080 IDH1KD tx,IL1B secr inh
CCN(C(=O)Cc1ccccc1OC)c1nnc(-c2ccncc2)s1,14.6µM*,?,?,?,-5.3%,1.8
O=C(Cc1ccccc1[N+](=O)[O-])NCC(=O)c1ccc2c(c1)OCO2,-12.4%,·,-3.1%,9.1%,11.8%,-3.2
Cc1ccc2nc(-c3ccccn3)c(N)n2c1,?,·,?,-26.9%,?,-4.1
CCc1cccc(C)c1NC(=O)CN1C(=O)C2(SCC(=O)N2c2cccc(F)c2)c2ccccc21 (centres undefined),-22.6%,·,-29.2%,·,·,·
C/C(=N\Nc1ccc([N+](=O)[O-])cc1)c1ccc(N2CCOCC2)cc1,-4.9%,?,5.7%,-8.3%,-12.3%,18.2
Cc1ccc(NC(=O)C2=COCCO2)cc1S(=O)(=O)N1CCOCC1,-27.9%,4.8%,6.6%,-2.6%,-3.3%,0.0
CCN(CC)c1ccc(-c2nc3cnccn3c2NC2CCCC2)cc1,?,-1.7%,20.6µM*,8.1%,2.6%,?
Cn1ncc2c(Nc3cccc(Cl)c3)nc(Nc3cccc(Cl)c3)nc21,11.6µM*,?,16.4µM*,14.6µM*,20.6µM*,-81.1*
COc1ccccc1-c1nc(SCC(=O)Nc2cc(C)on2)c2c(=O)n(C)c(=O)n(C)c2n1,-25.5%,5.5%,-24.5%,-4.7%,-1.9%,0.0
CCOC(=O)c1ccc(NC(=O)NC2=NCCS2)cc1,?,·,-29.8%,2.59µM*,2.31µM*,39.9
O=C(O)c1cc(-c2ccc(/C=N/Nc3ccc(Cl)cc3)o2)ccc1Cl,-7.1%,11.4%,-3.4%,?,-4.5%,30.1
Cc1cc(C)cc(NC(=O)c2ccc3c(O)c(S(=O)(=O)c4ccccc4)c(=O)[nH]c3c2)c1,17.7%,·,12.2%,·,·,·
CCCCC[C@@H](C)N1C[C@@H](COCc2ccccc2)Oc2cc(N3CCC[C@@H]3CO)ccc2S1(=O)=O,?,·,?,?,?,-28.0
COc1cccc(-c2cccc(NC(=O)C3CCN(Cc4nccs4)CC3)c2)c1,-2.4%,-7.6%,13.6%,3.0%,5.7%,2.3

# From PubChem BioAssay
